In PubChem BioAssay (NCATS):
Several values for one entry are separate records, joined by “and”; a condition that tells them apart may be missing. Equal entries are not always repeated. Results filed as inconclusive are left out. Where a call stands in place of a potency, no number is given. Activity calls are given as the source filed them. Unless noted, calls follow the shape of the dose curve; as a rule, active = well fitted curve in the direction sought with a large enough effect; inconclusive = small, poorly fitted or top-dose-only effect, or another doubt; inactive = no such curve, though single readings can be large; an effect the other way counts as inactive or inconclusive.

How the values were obtained:
[1] = Cell Viability - BJ (AID 421; calls by dose curve;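 also: potency is read from the fitted curve at half-maximal effect; cells exposed to compound for 40 hours at 37 °C before readout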); details: BJ fibroblast viability, qHTS
In short: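 Cytotoxicity as drop in intracellular ATP (CellTiter-Glo, 20 min RT) after 40 hr compound exposure of BJ fibroblasts at 37 °C. Titrations scaled between DMSO and 100 uM tamoxifen, Hill-fitted for AC50.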

[2] = Cell Viability - HepG2 (AID 433; calls by dose curve;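 also: potency is read from the fitted curve at half-maximal effect; potency for ATP loss meaning cytotoxicity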); details: qHTS
In short: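 HepG2 cells, 1500 per well, treated 40 hr at 37 °C in complete medium; viability from intracellular ATP by CellTiter-Glo luminescence. Normalized to DMSO and 100 uM tamoxifen; AC50 from Hill fit of qHTS concentration-response.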

[3] = Cell Viability - HUV-EC-C (AID 542); details: HUV-EC-C endothelial cell viability, qHTS; series mostly up to 92.2 µM; also: nearly all actives have a fitted effect of over 35% in size
In short: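 Cells were seeded at 1000 per well and incubated 5 hr at 37 °C before compound addition. After 40 hr at 37 °C, CellTiter-Glo reagent was added for 20 min and luminescence read. AC50 values came from Hill-equation modelling.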

[4] = Cell Viability - Renal Proximal Tubule (AID 545); details: renal proximal tubule cells viability, primary cells of rat origin; activity change, negative = cytotoxicity: at 91.7 µM (top of the series); also: nearly all actives have a fitted effect of over 40% in size
In short: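 Rat renal proximal tubule primary cells, 1000/well, exposed to compounds for 40 hr at 37 °C in complete medium; cellular ATP read by CellTiter-Glo luminescence. AC50 from concentration-response fitted with standard Hill equation.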

[5] = Cell Viability - Mesenchymal (AID 546); details: mesenchymal cells viability, qHTS; activity change, negative = cytotoxicity: at 91.7 µM (top of the series);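 also: cells exposed to compound for 40 hours before reading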
In short: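 In this qHTS cytotoxicity format, glomerulus-derived human mesenchymal kidney cells received compound for 40 hr, then luciferase-based ATP quantitation. Concentration-response data were fitted with the Hill equation.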

[6] = MultiTox-Fluor Cytotoxicity Assay - LYMP1-003 - Dead Cells (AID 961); details: LYMP1-003 lymphoblastoid cells, dead-cell protease fluorescence; series mostly up to 92.2 µM; also: nearly all actives have a fitted effect of over 70% in size
In short: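 Dead-cell protease release, detected as bis-AAF-R110 fluorescence at 485/520 nm, was measured in LYMP1-003 cells after 16 h compound treatment at 37 C. AC50 values came from Hill-modeled qHTS curves normalized to DMSO (0%) and 15 uM tetraoctylammonium bromide (100%).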

[7] = Cell Viability - LYMP2-003 (AID 965); details: LYMP2-003 lymphoblastoid cell viability; series mostly up to 92.2 µM;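 also: cells exposed to compounds for 24 h before reading; nearly all actives have a fitted effect of over 50% in size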
In short: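 Human lymphoblastoid LYMP2-003 cells, 2500/well, exposed to compounds for 24 h at 37 C in complete medium. Viability read as intracellular ATP by CellTiter-Glo luminescence; AC50 from Hill-equation fits of qHTS concentration-response data.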

[8] = Cell Viability - LYMP2-011 (AID 969); details: LYMP2-011 lymphoblastoid cells viability; series mostly up to 92.2 µM; also: nearly all actives have a fitted effect of over 60% in size
In short: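 In this qHTS cytotoxicity format, compounds are tested across concentrations on human lymphoblastoid cells in complete medium for 24 hours at 37 C. Viability is taken as cellular ATP measured by luciferase luminescence.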

[9] = Cell Viability - LYMP2-013 (AID 970); details: LYMP2-013 lymphoblastoid cells viability; series mostly up to 92.2 µM; also: nearly all actives have a fitted effect of over 55% in size
In short: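 Cytotoxicity is scored as a concentration-dependent drop in intracellular ATP in human lymphoblastoid cells after 24 hr compound exposure at 37 C. ATP is quantified by luciferase luminescence, and AC50 values come from Hill-equation modeling.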

[10] = Cell Viability - LYMP2-023 (AID 975); details: LYMP2-023 lymphoblastoid cell viability; series mostly up to 92.2 µM; also: nearly all actives have a fitted effect of over 55% in size
In short: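 Steps: seed 2500 human lymphoblastoid cells per well, incubate 5 hr at 37 C, add compound for 24 hr at 37 C, add CellTiter-Glo, hold 30 min at room temperature, read luminescence. AC50 derived by Hill modelling.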

[11] = Cell Viability - LYMP2-025 (AID 976); details: LYMP2-025 lymphoblastoid cell viability; series mostly up to 92.2 µM
In short: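 Acute cytotoxicity is scored as a concentration-dependent fall in intracellular ATP, measured by luciferase luminescence, in human lymphoblastoid LYMP2-025 cells exposed to compound for 24 hours at 37 C. AC50 values come from standard Hill fits.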

[12] = Cell Viability - LYMP2-002 (AID 977); details: LYMP2-002 lymphoblastoid cell viability, qHTS; series mostly up to 92.2 µM;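 also: compound exposure lasted 24 h at 37 °C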
In short: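 In this qHTS viability screen, 2500 human lymphoblastoid cells per well receive compound for 24 hr at 37 C, and luciferase-based ATP luminescence gives the viability signal. Tetraoctylammonium bromide serves as positive control.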

[13] = Cell Viability - LYMP2-008 (AID 980); details: LYMP2-008 lymphoblastoid cell viability, qHTS; series mostly up to 92.2 µM; also: nearly all actives have a fitted effect of over 60% in size
In short: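 Cells seeded at 2500/well and rested 5 hr at 37 C; compounds added over a concentration range and incubated 24 hr at 37 C; CellTiter-Glo added, 30 min at room temperature; luminescence read and AC50 fitted with Hill model.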

[14] = Cell Viability - LYMP2-014 (AID 983); details: LYMP2-014 lymphoblastoid cells, viability qHTS; series mostly up to 92.2 µM; also: nearly all actives have a fitted effect of over 50% in size
In short: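 Cells are plated at 2500/well and left 5 hr at 37 C. Compounds are added across a concentration range and incubated 24 hr at 37 C in complete medium. CellTiter-Glo is added, and luminescence is read after 30 min at room temperature.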

[15] = Cell Viability - LYMP2-016 (AID 984); details: LYMP2-016 lymphoblastoid cell viability, qHTS; series mostly up to 92.2 µM; also: nearly all actives have a fitted effect of over 55% in size
In short: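 Human lymphoblastoid LYMP2-016 cells, 2500 per well, treated with compounds for 24 h at 37 C. Viability read as intracellular ATP by CellTiter-Glo luminescence after 30 min at room temperature; AC50 from Hill fits of concentration-response.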

[16] = Cell Viability - LYMP2-026 (AID 989); details: LYMP2-026 lymphoblastoid cell viability, qHTS; series mostly up to 92.2 µM; also: nearly all actives have a fitted effect of over 50% in size
In short: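 Cells are seeded at 2500 per well and held 5 hr at 37 C. Compounds are added in concentration series for 24 hr, then CellTiter-Glo reagent is applied and luminescence read.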

[17] = Cell Viability - LYMP1-002 - Assay at 40 hr (AID 994); details: LYMP1-002 lymphoblastoid cell viability; series mostly up to 92.2 µM; also: nearly all actives have a fitted effect of over 60% in size
In short: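 Cells are plated at 2500 per well and rested 5 hr at 37 C. Compounds are added and incubated 40 hr at 37 C. CellTiter-Glo reagent is added for 30 min at room temperature before luminescence is read.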

[18] = qHTS assay for small molecule antagonists of retinoid X receptor alpha signaling (AID 588546; active = well fitted inhibition curve with a large enough effect in the signal ratio, with a control signal flat, not every such curve was filed as active; the % refers to the signal ratio;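 also: cells stimulated with 9-cis-retinoic acid as agonist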); details: HEK293T RXRa-UAS-bla, beta-lactamase ratio, antagonist mode; measured here: W530 green channel, cytotoxicity proxy
In short: (§1)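 Beta-lactamase reporter inhibition, read as CCF4 fluorescence ratio (ex 405, em 460/530 nm) after 2 h at RT. HEK293T UAS-bla cells, 2500/well, were stimulated with 9-cis-RA at 500 or 100 nM final alongside test compound for 18 h at 37 C.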

[19] = molecular target: Retinoic acid receptor RXR-alpha (Homo sapiens) (UniProt P19793); assay: as above; details: HEK293T RXRa-UAS-bla, beta-lactamase ratio, antagonist mode
Chain of Retinoic acid receptor RXR-alpha (Homo sapiens) (P19793 whole entry, looked up): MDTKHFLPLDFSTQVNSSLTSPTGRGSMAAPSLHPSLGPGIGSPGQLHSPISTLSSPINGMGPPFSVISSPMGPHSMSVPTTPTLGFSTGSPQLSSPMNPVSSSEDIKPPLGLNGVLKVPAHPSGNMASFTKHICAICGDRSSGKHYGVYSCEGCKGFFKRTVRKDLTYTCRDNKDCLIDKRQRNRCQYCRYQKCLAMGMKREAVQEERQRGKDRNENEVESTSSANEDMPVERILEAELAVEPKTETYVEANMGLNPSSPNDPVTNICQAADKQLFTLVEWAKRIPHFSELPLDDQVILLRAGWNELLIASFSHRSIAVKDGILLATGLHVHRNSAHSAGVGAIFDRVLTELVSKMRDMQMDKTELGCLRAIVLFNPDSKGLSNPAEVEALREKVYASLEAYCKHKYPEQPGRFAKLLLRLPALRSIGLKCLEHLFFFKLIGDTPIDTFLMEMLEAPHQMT
In short: as §1

[20] = qHTS assay for environmental chemicals that activate the Aryl hydrocarbon Receptor (AhR) signaling pathway (AID 651777); details: 1A2-DRE human hepatoma cells, luciferase, 24 h; activation: stronger effect = higher value; also: nearly all actives have a fitted effect of over 15% in size
In short: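 Quantitative HTS in stably transfected human liver-derived cells whose luciferase gene sits downstream of the CYP1A2 promoter and dioxin response element. After 24 hr exposure at 37 C, One-Glo luminescence was measured.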

Structure (SMILES) | Potency [1] | Potency [2] | Potency [3] | Potency [4] | Potency [5] | Potency [6] | Potency [7] | Potency [8] | Potency [9] | Potency [10] | Potency [11] | Potency [12] | Potency [13] | Potency [14] | Potency [15] | Potency [16] | Potency [17] | max response [18] | max response [19] | activation [20]
CCCCNCC | > 92 µM (inactive) | > 92 µM (inactive) | inactive | inactive | inactive | inactive | inactive | inactive | inactive | inactive | inactive | inactive | inactive | inactive | inactive | inactive | inactive | -20.9% | 4.6% (inactive) | -0.56% (inactive)
O=[N+]([O-])c1cccc(I)c1 | > 92 µM (inactive) | > 92 µM (inactive) | inactive | inactive | inactive | inactive | inactive | inactive | inactive | inactive | inactive | inactive | inactive | inactive | inactive | inactive | inactive | -5.01% | -4.26% (inactive) | 0.159% (inactive)
CCNC(=S)NCC | > 92 µM (inactive) | > 92 µM (inactive) | inactive | inactive | inactive | inactive | inactive | inactive | inactive | inactive | inactive | inactive | inactive | inactive | inactive | inactive | inactive | -3.33% | 14.7% (inactive) | 1.67% (inactive)
Cc1c(N)cccc1Cl | > 92 µM (inactive) | > 92 µM (inactive) | inactive | inactive | inactive | inactive | inactive | inactive | inactive | inactive | inactive | inactive | inactive | inactive | inactive | inactive | inactive | 0.883% | 1.61% (inactive) | -0.26% (inactive)
CCCCCCN | > 92 µM (inactive) | > 92 µM (inactive) | inactive | inactive | inactive | inactive | inactive | inactive | inactive | inactive | inactive | inactive | inactive | inactive | inactive | inactive | inactive | -7.66% | 2.42% (inactive) | -0.159% (inactive)
CC(=O)c1ccc(Cl)c(Cl)c1Cl | > 92 µM (inactive) | > 92 µM (inactive) | inactive | inactive | inactive | inactive | inactive | inactive | inactive | inactive | inactive | inactive | inactive | inactive | inactive | inactive | inactive | -2.76% | 5.75% (inactive) | -0.636% (inactive)
CCCCCCCCC1CO1 (centres undefined) | > 92 µM (inactive) | > 92 µM (inactive) | inactive | inactive | inactive | inactive | inactive | inactive | inactive | inactive | inactive | inactive | inactive | inactive | inactive | inactive | inactive | -6.6% | -3.61% (inactive) | 0.826% (inactive)
CC(C)OCC1CO1 (centres undefined) | > 92 µM (inactive) | > 92 µM (inactive) | inactive | inactive | inactive | inactive | inactive | inactive | inactive | inactive | – | inactive | inactive | inactive | inactive | inactive | inactive | -11.4% | 1.98% (inactive) | 0.457% (inactive)
CC(=O)OC(C(=O)c1ccccc1)c1ccccc1 (centres undefined) | > 92 µM (inactive) | > 92 µM (inactive) | inactive | inactive | inactive | inactive | inactive | inactive | inactive | inactive | inactive | inactive | inactive | inactive | inactive | inactive | inactive | -6.89% | 22.3% (inactive) | -0.426% (inactive)
OCC(CBr)(CBr)CBr | > 92 µM (inactive) | > 92 µM (inactive) | inactive | inactive | inactive | inactive | inactive | inactive | inactive | inactive | inactive | inactive | inactive | inactive | inactive | inactive | inactive | -12.3% | 0.481% (inactive) | 7.86% (inactive)
Cc1cccnc1 | > 92 µM (inactive) | > 92 µM (inactive) | inactive | inactive | inactive | inactive | inactive | inactive | inactive | inactive | inactive | inactive | inactive | inactive | inactive | inactive | inactive | -1.12% | 7.72% (inactive) | 0.348% (inactive)
CCCCC(CC)COC(=O)COc1ccc(Cl)cc1Cl (centres undefined) | > 92 µM (inactive) | > 92 µM (inactive) | inactive | inactive | inactive | inactive | inactive | inactive | inactive | inactive | inactive | inactive | inactive | inactive | inactive | inactive | inactive | 0.541% and -5.28% | 18.5% (inactive) and 4.05% (inactive) | 0.535% (inactive) and 1.47% (inactive)
